Nrf2 activator = activators of Nrf2 (ARE) signaling. 0.31% of 410,000 active. Potency, µM (highest dose often 46.1 µM), hits mostly activators. AREc32 ARE-luciferase reporter (MCF7-derived line), luminescence, 24 h. AID 624171; also: nearly all actives have a fitted effect of over 65% in size
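Reporter line AREc32 (ARE-Fluc), seeded overnight in OPTI-MEM with 5% FBS; compound pin-transferred, 24 hr at 37 deg C, 5% CO2; luminescent read-out.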
Nrf2 block = inhibitors of Nrf2 signaling. A549 ARE-Fluc reporter, luciferase luminescence, 18-24 h. Potency, µM (doses to about 46 µM), hits mostly inhibitors. 2.1% of 360,000 active; also: nearly all actives have a fitted effect of over 60% in size
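Reporter: ARE-Fluc in A549. Exposure: 18-24 h, 37 °C, 5% CO2, 5% FBS OPTI-MEM. Readouts: fluorescent cytotoxicity (CellTiter-Fluor), then luminescent Nrf2 signal after BugLite.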
ERG Ets-DNA blk = ERG Ets/DNA interaction inhibition; 0.028% of 370,000 active; P11308; fluorescence polarization, His-ERG Ets domain / labelled DNA; Potency, µM (series often up to 76.9 µM), actives largely listed as inhibitors; active = well fitted inhibition curve with a large enough effect in the polarisation, with a control signal flat; inconclusive = small, poorly fitted or top-dose-only effect, or effect the other way, or a change in a side signal; inactive = no such curve, though single readings can be large or run the other way; the % refers to the polarisation;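 also: polarization taken with two DNA probes labelled with fluorescein and Texas red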
Target sequence (P11308 whole entry, looked up, the tested form may be a part): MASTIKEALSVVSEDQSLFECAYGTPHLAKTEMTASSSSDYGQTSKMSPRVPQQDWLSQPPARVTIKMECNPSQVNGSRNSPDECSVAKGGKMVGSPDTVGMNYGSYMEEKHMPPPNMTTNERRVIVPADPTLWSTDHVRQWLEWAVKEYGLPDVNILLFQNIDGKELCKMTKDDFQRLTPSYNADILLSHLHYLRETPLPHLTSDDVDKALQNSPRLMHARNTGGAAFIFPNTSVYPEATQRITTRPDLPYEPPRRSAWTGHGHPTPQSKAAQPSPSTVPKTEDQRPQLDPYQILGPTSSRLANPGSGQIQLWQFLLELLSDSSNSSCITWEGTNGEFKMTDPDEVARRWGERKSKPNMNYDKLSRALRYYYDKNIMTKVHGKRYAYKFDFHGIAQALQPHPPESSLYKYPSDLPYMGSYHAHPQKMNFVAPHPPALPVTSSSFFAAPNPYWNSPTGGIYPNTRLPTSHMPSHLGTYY
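His-tagged ERG Ets domain (1 uM in the protein solution; 300mM KCl, 50mM Tris-HCl, 1mM EDTA, 1mM DTT, pH 7.5) received compound, then a probe mix of 5 nM fluorescein-DNA and 100nM Texas-615-DNA. Fluorescence polarization was read for both dyes.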
12-LOX inh = ALOX12 (human) lipoxygenase inhibition; P18054; purified 12hLO, xylenol orange hydroperoxide absorbance; Potency, µM (series often up to 108 µM), most hits filed as inhibitors; 1.1% of 580,000 active
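Purified human 12hLO (150 nM final) in 25 mM Hepes, 0.01% Triton X-100, pH 7.0 was preincubated 15 min at room temperature with compound. Then 40 uM arachidonic acid was added, 30 min. Hydroperoxide was read by Fe-XO absorbance ratio 573/405 nm.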
A549 tox = counter-screen for Nrf2 inhibitors: cytotoxicity in A549 cells; 0.16% of 390,000 active; Potency, µM (top dose mostly 46 µM), most hits filed as inhibitors; A549 ARE-Fluc cells, CellTiter-Fluor viability, 18-24 h
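A549 ARE-Fluc cells in 5% FBS OPTI-MEM, 5000 cells/well, rested 2 h then exposed to compounds in concentration-response for 18-24 h at 37 °C. Viability by CellTiter-Fluor fluorescence (Ex 405/Em 525) after 30 min; luciferase luminescence (BugLite, 15 min, RT) read afterwards.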
LDHA inh = inhibitors of human lactate dehydrogenase A. AID 1347041. activity change, % (values are at about 110 or 230 µM). 0.15% of 480,000 active. P00338. purified LDHA, NADH/diaphorase-resazurin fluorescence; stronger effect = lower value; in the data active = activity change below about -30%; inconclusive = mostly about -25% to -30%
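Human LDH5 (2 nM) was incubated with 0.06 mM NADH and 0.2 mM pyruvate for 5 min at room temperature in Tris pH 7.4. Remaining NADH was coupled through diaphorase/resazurin, and resorufin fluorescence was read at 0 and 20 min.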
Numbers stand for hits; ! = not active in a repeat; [ ] = remark or other dose. An excerpt weighted towards active compounds, which were near 2.7% of everything screened. Unless noted, calls follow the shape of the dose curve; as a rule, active = well fitted curve in the direction sought with a large enough effect; inconclusive = small, poorly fitted or top-dose-only effect, or another doubt; inactive = no such curve, though single readings can be large; an effect the other way counts as inactive or inconclusive.

`O=C(O)c1cc(C(=O)O)cc(-c2ccc(/C=c3/sc4nc5ccccc5n4c3=O)o2)c1` gave Nrf2 activator inactive, Nrf2 block inactive, ERG Ets-DNA blk inactive, A549 tox inactive and LDHA inh inactive.
`Cc1ccc(-c2cc(C(=O)O)c3cccc(Cl)c3n2)o1` gave 12-LOX inh inconclusive and LDHA inh inactive.
`Cc1ccc(-c2cc(C(=O)NC(C)C3CC3)c3ccccc3n2)o1` (stereo not given) gave 12-LOX inh inconclusive and LDHA inh inactive.
`CCCNC(=O)c1ccc2c(=O)n3c(-c4ccc(C)cc4)csc3nc2c1` gave Nrf2 activator inactive, Nrf2 block inactive, ERG Ets-DNA blk inactive, 12-LOX inh 11µM, A549 tox inactive and LDHA inh inactive.
Screening CNS(=O)(=O)c1ccc2c3c(cccc13)C(=O)N2C returned Nrf2 activator inactive, Nrf2 block inconclusive, ERG Ets-DNA blk inactive, 12-LOX inh 8.91µM, A549 tox inactive and LDHA inh inactive.
`CN(C)S(=O)(=O)c1ccc(C(=O)Nc2nnc(-c3cccs3)o2)cc1` gave Nrf2 activator inactive, Nrf2 block inconclusive, ERG Ets-DNA blk inactive, 12-LOX inh inactive, A549 tox inactive and LDHA inh inactive.
For Cc1ccc(CNC(=O)c2ccc(CSCc3ccc(C)cc3)o2)cc1 the results were Nrf2 activator inactive, ERG Ets-DNA blk inactive, 12-LOX inh 11.2µM!, A549 tox inactive and LDHA inh inactive.
Screening O=C1NC(=NC2CCCC2)C2(CCCN([S+](=O)([O-])c3cccs3)C2)N1c1cc(F)cc(F)c1 (stereo not given) returned 12-LOX inh inactive[6.33 µM].
Screening S=c1nccc(-c2ccccc2)[nH]1 returned 12-LOX inh 12.6µM and LDHA inh inactive.
CCN(c1ccccc1)S(=O)(=O)c1ccc(C(=O)Nc2nc3ccccc3[nH]2)cc1 was read as 12-LOX inh inactive and LDHA inh inactive.
For COc1ccccc1NC(CC(=O)c1ccccc1)C(=O)OCC(=O)c1ccc(C)c(C)c1 (stereo not given) the results were Nrf2 activator 12.6µM, Nrf2 block inconclusive, ERG Ets-DNA blk inactive, 12-LOX inh inactive, A549 tox inactive and LDHA inh inactive.
Screening CCCn1nc(S(=O)(=O)N2CCCCC2)c(C(=O)OCC)c1C returned 12-LOX inh 6.3µM and LDHA inh inactive.
Screening Cc1cccc(C2C3=C(Nc4[nH]n(-c5ccccc5)c(=O)c42)c2ccccc2C3=O)c1 (stereo not given) returned Nrf2 activator inactive, Nrf2 block inactive, ERG Ets-DNA blk inactive, 12-LOX inh 35.5µM, A549 tox inactive and LDHA inh inactive.
For CCc1nnc(NC(=O)CCc2ccc(-c3ccc(C)c(C)c3)o2)s1 the results were 12-LOX inh inconclusive and LDHA inh inactive.
Screening CC(C)c1ccc(-c2nnn(C(C)C(=O)Nc3cccc(C#N)c3)n2)cc1 (stereo not given) returned 12-LOX inh inconclusive and LDHA inh inactive.
`Cc1ccc(-c2ccnc(=S)[nH]2)cc1` gave Nrf2 activator inactive, Nrf2 block inactive, 12-LOX inh inactive, A549 tox inactive and LDHA inh inactive.
`NC(=O)C(c1ccc(Cl)cc1)c1ccc(Sc2ccc(Cl)cc2)nn1` (stereo not given) gave Nrf2 activator inactive, Nrf2 block 16.4µM, ERG Ets-DNA blk inactive, 12-LOX inh inconclusive, A549 tox inactive and LDHA inh inactive.
Screening COc1ccccc1C1NC(=S)NC2=C1CCc1ccccc12 (stereo not given) returned 12-LOX inh 28.2µM and LDHA inh inactive.
For CCN1C(=S)N[C@@H](c2ccccc2)C(C(=O)OC)=C1C the results were Nrf2 activator inactive, Nrf2 block inactive, ERG Ets-DNA blk inactive, 12-LOX inh inactive, A549 tox inactive and LDHA inh inactive.
CCN(CC)c1ccc(/C=C2/SC(=O)N(C(C)C)C2=O)o1 was read as Nrf2 activator inconclusive, Nrf2 block inconclusive, ERG Ets-DNA blk inactive, 12-LOX inh 44.7µM, A549 tox inactive and LDHA inh inactive.
For N#Cc1cccc(NC(=O)CCC(=O)c2ccc3c(c2)CCC3)c1 the results were 12-LOX inh inconclusive and LDHA inh inactive.
Screening N#C/C(=C\c1ccc(-c2nc3ccccc3s2)o1)C(N)=O returned Nrf2 activator 11.2µM, Nrf2 block inconclusive, ERG Ets-DNA blk inactive, 12-LOX inh inactive, A549 tox inactive and LDHA inh inactive.
For Cc1ccc(OCc2ccc(C(=O)NCC3CCCO3)cc2)cc1C (stereo not given) the results were Nrf2 activator inactive, Nrf2 block inconclusive, ERG Ets-DNA blk inactive, 12-LOX inh inactive, A549 tox inactive and LDHA inh inactive.
CN(C)C1(CNC(=O)c2ccc(NC(=O)c3ccco3)cc2)CCCCC1 was read as 12-LOX inh inactive and LDHA inh inactive.
Screening CCCCCCn1c(N2CCN(c3ccccc3)CC2)nc2c1c(=O)[nH]c(=O)n2C returned Nrf2 activator inactive, Nrf2 block 20.6µM, ERG Ets-DNA blk inactive, 12-LOX inh inactive, A549 tox inconclusive and LDHA inh inactive.
CC1CCN(c2ccc(C(=O)Nc3ccc4c(c3)OCO4)cc2[N+](=O)[O-])CC1 was read as Nrf2 activator inactive, Nrf2 block 9.2µM, ERG Ets-DNA blk inactive, 12-LOX inh inactive, A549 tox inactive and LDHA inh inactive.
`COC(=O)c1c(NC(=O)c2cc3ccccc3c(=O)o2)sc2c1CCCC2` gave Nrf2 activator 13µM, Nrf2 block inactive, ERG Ets-DNA blk inactive, 12-LOX inh inactive, A549 tox inactive and LDHA inh inactive.
Screening CC(=O)Nc1cc(-c2ccccc2N(C)C)cn2c(-c3ccccc3)cnc12 returned Nrf2 activator inactive, 12-LOX inh 44.7µM and LDHA inh inactive.
C/C=C\C(=O)Nc1cccc(C2=NOC3(C2)C[C@@H](C(N)=O)N(C(=O)CC(c2ccccc2)c2ccccc2)C3)c1 (stereo not given in full) was read as Nrf2 activator inactive, Nrf2 block inactive, ERG Ets-DNA blk inactive, 12-LOX inh inactive, A549 tox inactive and LDHA inh inactive.
For Cc1cccc(OCc2nnc(SCC(=O)N3CCN(c4ccccc4)CC3)o2)c1C the results were Nrf2 activator inactive, Nrf2 block inconclusive, ERG Ets-DNA blk inactive, 12-LOX inh inactive, A549 tox inactive and LDHA inh inactive.

Screens: PubChem, National Center for Advancing Translational Sciences (NCATS)
